Measurements reported in PubChem BioAssay (NCI).
This is part of a sample that, as a whole, favours compounds with a hit. Of some 83,000 tested, about 20% had one in any assay.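 Compound tested at a single concentration for 48 hours in 96-well plates; a percent growth value below 10 was scored as active.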 Calls of active or inactive are those of the source.

Experiments:
Assay in all cases: NCI-60 one-dose screen, 48 h (100 = growth as untreated, 0 = no growth, -100 = all killed)
Conditions in all cases: 10 µM unless noted
[1] = system: SR leukemia
[2] = system: RPMI-8226 leukemia
[3] = system: OVCAR-8 ovarian
[4] = system: OVCAR-5 ovarian
[5] = system: OVCAR-4 ovarian
[6] = system: SK-OV-3 ovarian
[7] = system: IGROV1 ovarian
[8] = system: OVCAR-3 ovarian
[9] = system: HS 578T breast
[10] = system: NCI/ADR-RES ovarian
[11] = system: T-47D breast
[12] = system: BT-549 breast
[13] = system: MDA-MB-435 melanoma
[14] = system: SW-620 colon
[15] = system: MCF7 breast
[16] = system: HCT-116 colon
[17] = system: KM12 colon
[18] = system: HCC-2998 colon

Measured: growth

CS(CCCCN=C=S)=NC(=O)c1c(F)c(F)c(F)c(F)c1F (stereo unspecified)
active: [1] 2.68%
inactive: [2] 10.3% | [3] 91.9% | [4] 109% | [5] 74.4% | [6] 91.7% | [7] 76.8% | [8] 57.3% | [9] 90.8% | [10] 97.3% | [11] 19.1% | [12] 95.7% | [13] 70.8% | [14] 52.6% | [15] 22.8% | [16] 54% | [17] 55.8%

CN(C)c1ccc(/C=C\C2=[N+](C)c3ccccc3C2(C)C)cc1
inactive: [1] 25% | [2] 66.5% | [3] 20.8% | [4] 27.9% | [5] 35.5% | [10] 84.1% | [14] 10.3% | [18] 23.4%
active: [6] -11.6% | [7] 9.25% | [8] -9.9% | [9] 9.83% | [11] 0.627% | [12] -4.12% | [13] 3.88% | [16] 7.97% | [17] -21.1%

COC(=O)[C@@H]1CC[C@]2(C)[C@H](CC[C@@H]3O[C@@]32C)[C@@]1(C)CC(=O)c1ccoc1
inactive: [1] 86.6% | [2] 91.2% | [3] 102% | [4] 109% | [5] 127% | [6] 103% | [7] 105% | [8] 105% | [9] 88.2% | [10] 103% | [11] 105% | [12] 105% | [13] 104% | [14] 88.3% | [16] 98.4% | [18] 93.1% | [17] 108%

CC1=CC(=O)CC(C)(C)[C@@]1(O)/C=C/[C@@H](C)O
inactive: [1] 111% | [2] 109% | [3] 90.1% | [4] 103% | [5] 106% | [6] 113% | [7] 107% | [8] 108% | [9] 105% | [10] 95.6% | [11] 91.7% | [12] 105% | [13] 102% | [14] 105% | [15] 84.6% | [16] 101% | [17] 102%

CCN(CC)CCCC(C)NCCCNc1cccc2cccnc12 (stereo unspecified)
inactive: [1] 91% | [2] 96.9% | [3] 91.9% | [4] 125% | [5] 83.2% | [6] 89.2% | [7] 99.7% | [8] 89.8% | [9] 105% | [10] 92.3% | [11] 89.5% | [12] 102% | [13] 106% | [14] 96.5% | [16] 95.4% | [18] 82.5% | [17] 102%

COc1cc(OC)c(/C=C/C(=O)c2c(OC)cc(OC)cc2OC)c(OC)c1
inactive: [3] 17.6% | [4] 29.1% | [5] 47.6% | [6] 24.7% | [7] 30.1% | [9] 52.6% | [10] 12.3% | [11] 13% | [12] 33.4% | [18] 30.3%
active: [1] -11.9% | [2] -6.66% | [8] 6.92% | [13] -34.8% | [14] 8.71% | [16] 8.7% | [17] 9.29%

C#Cc1nc2ccccc2c(=O)[nH]1
active: [1] 2.53% | [2] -22.2% | [3] -31.3% | [4] -44.7% | [5] -74.4% | [7] -66.2% | [8] -82.3% | [9] -4.79% | [10] -2.94% | [11] -30.6% | [12] -61.2% | [13] -58.2% | [14] -63.7% | [16] -64.2% | [18] -41.1% | [17] -65.7%
inactive: [6] 49.6%

ClC1=C2NC=NC2n2c(nnc2-c2ccc(Cl)cc2)N1 (stereo unspecified)
inactive: [1] 91.9% | [2] 89.2% | [3] 96.9% | [4] 110% | [5] 116% | [6] 105% | [7] 119% | [8] 120% | [9] 112% | [10] 108% | [11] 90.8% | [12] 101% | [13] 99.9% | [14] 115% | [16] 98.5% | [18] 102% | [17] 99.6%

COc1cc(C2CC(=O)Nc3c2cnn3Cc2ccco2)cc2c1OCCO2 (stereo unspecified)
inactive: [2] 77.2% | [3] 101% | [4] 86.2% | [5] 94.3% | [6] 97.7% | [7] 56.3% | [8] 73.9% | [9] 83.6% | [10] 88.9% | [11] 88.8% | [12] 87.7% | [14] 56.6% | [15] 54.1% | [16] 72.5% | [17] 48.4%
active: [1] 8.04% | [13] 4.28%

O=C1c2cc3c(cc2-c2c1c1cc(Cl)c(Cl)cc1c(=O)n2CCCn1ccnc1)OCO3
active: [1] -13.4% | [2] -0.183% | [3] 8.55% | [6] -3.8% | [8] 5.18% | [10] 4.47% | [11] 0.538% | [16] 3.49% | [17] 6%
inactive: [4] 25.9% | [5] 30.1% | [7] 24.4% | [9] 66.7% | [12] 19.1% | [13] 18.5% | [14] 25.6% | [18] 28.6%

CC/C=C\C[C@H](O)C/C=C1/C(=O)C=C[C@@H]1C/C=C\CCCC(=O)OC(C)C
inactive: [5] 23.3% | [6] 16.4% | [9] 53.9%
active: [1] -27% | [2] -21.6% | [3] 5.63% | [4] 9.35% | [7] -2.92% | [8] -39.6% | [10] 6.4% | [11] 6.79% | [12] -18.3% | [13] 2.16% | [14] 0.553% | [16] -70.1% | [18] -88% | [17] -62.2%

NS(=O)(=O)c1ccc(-n2ncc3c(=O)[nH]c(CN4CCN(c5cc6c(cc5F)c(=O)c(C(=O)O)cn6C5CC5)CC4)nc32)cc1
inactive: [1] 97.2% | [2] 105% | [3] 97.8% | [4] 97.6% | [5] 104% | [6] 107% | [7] 92.8% | [8] 107% | [9] 97.8% | [10] 94.4% | [11] 106% | [12] 68.9% | [13] 99.9% | [14] 98.8% | [15] 94.9% | [16] 100% | [17] 102%

Clc1nc(Cl)c2c3c(sc2n1)CCCC3
inactive: [3] 39.8% | [4] 96.5% | [5] 44.1% | [6] 107% | [7] 38.4% | [9] 76.2% | [10] 99.7% | [11] 38.4% | [12] 13.3% | [13] 49.3% | [14] 34.3% | [15] 30.7% | [16] 12.5% | [17] 74.2%
active: [1] -36.4% | [2] 1.89% | [8] -35.9%

CCC(c1ccccc1)C(CC)c1ccc(O)c(O)c1 (stereo unspecified)
inactive: [1] 55.3% | [2] 102% | [3] 102% | [4] 115% | [5] 82.4% | [6] 112% | [7] 96.5% | [8] 86% | [9] 87.1% | [10] 96.1% | [11] 80.5% | [12] 110% | [13] 95% | [14] 97.3% | [16] 88.2% | [18] 97.5% | [17] 90.9%

CCCCCCCCCCCCCC1=NCCN1CCO
inactive: [2] 21% | [3] 52.6% | [4] 79.1% | [5] 169% | [6] 107% | [7] 13.3% | [8] 164% | [9] 37.9% | [10] 84.5% | [11] 65.7% | [12] 123% | [13] 85.3% | [18] 71.2% | [17] 56.7%
active: [1] -4.54% | [14] -38.6% | [16] -36.2%

COc1cccc(-c2nc3sccn3c2-c2ccnc(NCCCNS(=O)(=O)c3ccccc3)c2)c1
inactive: [1] 53.7% | [3] 17.6% | [4] 92% | [5] 27.6% | [6] 79.2% | [7] 39.6% | [8] 38.7% | [9] 66.8% | [10] 12.7% | [13] 38.5% | [14] 59% | [15] 46.2% | [16] 12.2% | [17] 29.2%
active: [2] -17.4% | [11] -8.88% | [12] 2.07%

O=c1c2cccc3c(NC4CCCCC4)ccc(c32)c2nc3ccccc3n12
active: [1] 1.11%
inactive: [2] 75.6% | [3] 97.9% | [4] 103% | [5] 80.1% | [6] 98.3% | [7] 41.2% | [8] 86.8% | [9] 96% | [10] 95.5% | [11] 32.5% | [12] 94.1% | [13] 103% | [14] 80.1% | [16] 85.3% | [18] 51.7% | [17] 81.1%

COc1cc(C#N)cc(OC)c1OCCN(CCOc1c(OC)cc(C#N)cc1OC)S(=O)(=O)c1ccc(C)cc1
inactive: [1] 106% | [2] 90.6% | [3] 54.1% | [4] 108% | [5] 107% | [6] 119% | [7] 77.3% | [8] 118% | [9] 99% | [10] 95.9% | [11] 96.3% | [12] 107% | [13] 114% | [14] 99.6% | [15] 108% | [16] 81.6% | [17] 108%
